# Test results reported in PubChem BioAssay (NCATS).
# “And” between values parts separate entries of the source, which are not always exact repeats. Equal values may be shown once. Results filed as inconclusive are left out. The source made the active and inactive calls. Unless noted, calls come from the whole dose curve.
# Molecular target: Thyroid hormone receptor beta (Homo sapiens) (UniProt P10828)
# Assay: qHTS assay for small molecule agonists of thyroid hormone receptor beta signaling (AID 588545); note: potency is the fitted concentration of half-maximal effect;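 for activation: 0% = DMSO only and 100% = 10 nM T3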
# Details: TR-UAS-bla GripTite HEK 293, beta-lactamase ratio, agonist mode, 18 h; series mostly up to 76.7 µM; activation: at the top concentration
# Method in brief: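 Efficacy and EC50 values derive from Hill fits of qHTS titration data, normalized to 10 nM T3 and DMSO-only wells. HEK 293 reporter cells were stimulated for 18 hrs at 37 C, with beta-lactamase activity measured by CCF4 fluorescence.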
# Thyroid hormone receptor beta (Homo sapiens), sequence (P10828 whole entry, looked up): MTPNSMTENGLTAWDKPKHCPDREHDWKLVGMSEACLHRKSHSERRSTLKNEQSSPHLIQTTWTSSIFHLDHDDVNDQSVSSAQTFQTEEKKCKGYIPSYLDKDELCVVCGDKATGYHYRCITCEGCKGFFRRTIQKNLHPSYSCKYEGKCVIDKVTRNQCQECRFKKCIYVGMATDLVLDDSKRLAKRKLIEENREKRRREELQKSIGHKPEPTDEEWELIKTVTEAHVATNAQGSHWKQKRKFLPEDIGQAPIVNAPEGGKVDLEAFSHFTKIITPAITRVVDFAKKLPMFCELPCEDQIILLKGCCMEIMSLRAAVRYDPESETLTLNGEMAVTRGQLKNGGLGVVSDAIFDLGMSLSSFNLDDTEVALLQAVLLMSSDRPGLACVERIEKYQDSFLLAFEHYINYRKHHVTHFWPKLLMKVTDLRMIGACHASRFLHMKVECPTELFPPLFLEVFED
SMILES,activation,Potency
CCCCCCc1ccc(-c2ccc(C#N)cc2)cc1,-16.2% (inactive),
Nc1cnn([C@@H]2O[C@H](CO)[C@@H](O)[C@H]2O)c(=O)n1,-10% (inactive),
CCCCCCCCOc1ccc(C(=O)O)cc1,-26.7% (inactive),
Oc1c(Cl)cc(Cl)c(Cl)c1Cl,,inactive
CC(C)OCC1CO1 (configuration not stated),-31.3% (inactive),
C/C(Cl)=C/CCl,-19.6% (inactive),
O=c1[nH]ncc2ccccc12,-15.9% (inactive),
c1ccc(COCc2ccccc2)cc1,-7.32% (inactive),
O=[N+]([O-])c1cccc(I)c1,-17% (inactive),
Nc1ccc2c(c1)C(=O)c1ccccc1C2=O,,inactive
c1ccc2c(c1)ccc1ccccc12,,inactive
Nc1ccc(N=Nc2ccccc2)c(N)c1,-21% (inactive),
COc1ccc([N+](=O)[O-])cc1N,,inactive
OCC(CO)(CBr)CBr,,inactive
Nc1cc(C(=O)O)c(O)c(S(=O)(=O)O)c1,-0.217% (inactive),
Oc1ccc2c(c1)OCO2,-11% (inactive),

SMILES,activation,Potency
c1ccncc1,0.322% (inactive),
CC(=O)OC1CC(C)OC(C)O1 (configuration not stated),,inactive
O=C(OCc1ccccc1)c1ccccc1O,-7.22% (inactive),
C/C=C/C=C/C=O,-8.38% (inactive),
CCN(CC)c1ccc2c(C)cc(=O)oc2c1,,22.4 µM (active)
c1c[nH]cn1,-11% (inactive),
c1ccc(SCCSc2ccccc2)cc1,-6.79% (inactive),
CCCCOC(=O)COc1ccc(Cl)cc1Cl,,inactive
CC(=O)OC(C(=O)c1ccccc1)c1ccccc1 (configuration not stated),-33.3% (inactive),
CCCCCCN,-16.8% (inactive),
CCC(Cl)CC(Cl)C(Cl)C(Cl)C(Cl)C(C)Cl (configuration not stated),5.2% (inactive),
CCc1ccc(C(c2ccc(CC)cc2)C(Cl)Cl)cc1,5.97% (inactive),
C=CC1CO1 (configuration not stated),2.17% (inactive),
COc1cc(-c2ccc(N=C=O)c(OC)c2)ccc1N=C=O,-14.3% (inactive),
CCOC(=O)C1OC1c1ccccc1 (configuration not stated),-11.4% (inactive),
COc1ccc(C(=O)Nc2ccccc2)cc1[N+](=O)[O-],-51.7% (inactive),

# Tested on: not listed separately
# Assay: qHTS assay for small molecule antagonists of retinoid X receptor alpha signaling (AID 588546; active = well fitted inhibition curve with a large enough effect in the signal ratio, with a control signal flat, not every such curve was filed as active; the % refers to the signal ratio;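 note: cells stimulated with 9-cis-retinoic acid as agonist; % is set by controls: 0 for no effect and ±100 for the full control effect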)
# Details: HEK293T RXRa-UAS-bla, beta-lactamase ratio, antagonist mode; measured here: W530 green channel, cytotoxicity proxy
# Method in brief: (§1)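 Beta-lactamase reporter inhibition, read as CCF4 fluorescence ratio (ex 405, em 460/530 nm) after 2 h at RT. HEK293T UAS-bla cells, 2500/well, were stimulated with 9-cis-RA at 500 or 100 nM final alongside test compound for 18 h at 37 C.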
row,SMILES,max response
1,CCCCCCc1ccc(-c2ccc(C#N)cc2)cc1,-7.3%
2,Nc1cnn([C@@H]2O[C@H](CO)[C@@H](O)[C@H]2O)c(=O)n1,8.26%
3,CCCCCCCCOc1ccc(C(=O)O)cc1,-3.84%
4,Oc1c(Cl)cc(Cl)c(Cl)c1Cl,-1.63% and -16.2%
5,CC(C)OCC1CO1 (configuration not stated),-11.4%
6,C/C(Cl)=C/CCl,-2.04%
7,CCCCNCC,-20.9%
8,O=c1[nH]ncc2ccccc12,-5.72%
9,c1ccc(COCc2ccccc2)cc1,-0.558%
10,O=[N+]([O-])c1cccc(I)c1,-5.01%
11,Nc1ccc2c(c1)C(=O)c1ccccc1C2=O,-11.8% and -6.92%
12,c1ccc2c(c1)ccc1ccccc12,-0.251%
13,Nc1ccc(N=Nc2ccccc2)c(N)c1,-9.61%
14,Cc1ccc(C(=O)O)cc1[N+](=O)[O-],-6.14%
15,COc1ccc([N+](=O)[O-])cc1N,0.433% and 4.58%
16,OCC(CO)(CBr)CBr,6.52% and -5.45%
17,Nc1cc(C(=O)O)c(O)c(S(=O)(=O)O)c1,12.7%
18,Oc1ccc2c(c1)OCO2,5.56%

row,SMILES,max response
1,CC(=O)OC1CC(C)OC(C)O1 (configuration not stated),1.48% and -10.6%
2,O=C(OCc1ccccc1)c1ccccc1O,-7.45% and -18.3%
3,c1c[nH]cn1,-8.47%
4,c1ccc(SCCSc2ccccc2)cc1,0.714%
5,O=C(O)/C=C/c1ccc(/C=C/C(=O)O)cc1,-0.222%
6,CCCCOC(=O)COc1ccc(Cl)cc1Cl,-10.2% and -6.39%
7,CC(=O)OC(C(=O)c1ccccc1)c1ccccc1 (configuration not stated),-6.89%
8,CCCCCCN,-7.66%
9,CC(=O)Nc1cccc(C)c1,1.11%
10,CCC(Cl)CC(Cl)C(Cl)C(Cl)C(Cl)C(C)Cl (configuration not stated),7.22%
11,COc1ccc(C)cc1N,-0.963%
12,CCc1ccc(C(c2ccc(CC)cc2)C(Cl)Cl)cc1,-4.78%
13,O=[N+]([O-])c1ccccc1Nc1ccccc1,-9.17%
14,C=CC1CO1 (configuration not stated),-2.46%
15,COc1cc(-c2ccc(N=C=O)c(OC)c2)ccc1N=C=O,-13.8%
16,CCOC(=O)C1OC1c1ccccc1 (configuration not stated),-0.854%
17,COc1ccc(C(=O)Nc2ccccc2)cc1[N+](=O)[O-],-10.5%

# Molecular target: Retinoic acid receptor RXR-alpha (Homo sapiens) (UniProt P19793)
# Sequence (P19793 whole entry, looked up): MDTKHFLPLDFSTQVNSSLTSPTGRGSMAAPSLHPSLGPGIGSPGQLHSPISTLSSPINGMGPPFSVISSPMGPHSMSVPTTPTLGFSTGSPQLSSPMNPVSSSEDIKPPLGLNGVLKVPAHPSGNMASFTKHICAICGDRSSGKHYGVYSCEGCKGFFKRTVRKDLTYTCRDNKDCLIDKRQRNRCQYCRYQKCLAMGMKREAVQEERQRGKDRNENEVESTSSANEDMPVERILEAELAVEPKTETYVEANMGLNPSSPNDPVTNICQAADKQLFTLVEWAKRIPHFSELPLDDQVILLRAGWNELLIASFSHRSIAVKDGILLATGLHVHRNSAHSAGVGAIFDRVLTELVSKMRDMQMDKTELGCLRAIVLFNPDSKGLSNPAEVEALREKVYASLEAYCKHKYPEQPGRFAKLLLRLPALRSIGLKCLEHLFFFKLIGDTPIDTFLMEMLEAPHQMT
# Assay: as above
# Details: HEK293T RXRa-UAS-bla, beta-lactamase ratio, antagonist mode
# Method in brief: as §1
row,SMILES,max response
1,CCCCCCc1ccc(-c2ccc(C#N)cc2)cc1,-14.6% (inactive)
2,Nc1cnn([C@@H]2O[C@H](CO)[C@@H](O)[C@H]2O)c(=O)n1,-17.1% (inactive)
3,CCCCCCCCOc1ccc(C(=O)O)cc1,-6.4% (inactive)
4,Oc1c(Cl)cc(Cl)c(Cl)c1Cl,4.04% (inactive) and 5.02% (inactive)
5,CC(C)OCC1CO1 (configuration not stated),1.98% (inactive)
6,C/C(Cl)=C/CCl,6.91% (inactive)
7,CCCCNCC,4.6% (inactive)
8,O=c1[nH]ncc2ccccc12,13% (inactive)
9,c1ccc(COCc2ccccc2)cc1,-1.13% (inactive)
10,O=[N+]([O-])c1cccc(I)c1,-4.26% (inactive)
11,Nc1ccc2c(c1)C(=O)c1ccccc1C2=O,7.8% (inactive) and -4.23% (inactive)
12,c1ccc2c(c1)ccc1ccccc12,9.87% (inactive)
13,Nc1ccc(N=Nc2ccccc2)c(N)c1,-15% (inactive)
14,Cc1ccc(C(=O)O)cc1[N+](=O)[O-],8.29% (inactive)
15,COc1ccc([N+](=O)[O-])cc1N,4.59% (inactive) and -0.147% (inactive)
16,OCC(CO)(CBr)CBr,4.02% (inactive) and -1.76% (inactive)
17,Nc1cc(C(=O)O)c(O)c(S(=O)(=O)O)c1,3.86% (inactive)
18,Oc1ccc2c(c1)OCO2,10.9% (inactive)

row,SMILES,max response
1,CC(=O)OC1CC(C)OC(C)O1 (configuration not stated),6% (inactive) and 5.73% (inactive)
2,O=C(OCc1ccccc1)c1ccccc1O,-0.686% (inactive) and -0.189% (inactive)
3,c1c[nH]cn1,-1.89% (inactive)
4,c1ccc(SCCSc2ccccc2)cc1,-1.47% (inactive)
5,O=C(O)/C=C/c1ccc(/C=C/C(=O)O)cc1,14.1% (inactive)
6,CCCCOC(=O)COc1ccc(Cl)cc1Cl,5.43% (inactive) and -12.7% (inactive)
7,CC(=O)OC(C(=O)c1ccccc1)c1ccccc1 (configuration not stated),22.3% (inactive)
8,CCCCCCN,2.42% (inactive)
9,CC(=O)Nc1cccc(C)c1,1.56% (inactive)
10,CCC(Cl)CC(Cl)C(Cl)C(Cl)C(Cl)C(C)Cl (configuration not stated),-1.06% (inactive)
11,COc1ccc(C)cc1N,10.5% (inactive)
12,CCc1ccc(C(c2ccc(CC)cc2)C(Cl)Cl)cc1,-8.97% (inactive)
13,O=[N+]([O-])c1ccccc1Nc1ccccc1,0.845% (inactive)
14,C=CC1CO1 (configuration not stated),-9.54% (inactive)
15,COc1cc(-c2ccc(N=C=O)c(OC)c2)ccc1N=C=O,-6.94% (inactive)
16,CCOC(=O)C1OC1c1ccccc1 (configuration not stated),9.69% (inactive)
17,COc1ccc(C(=O)Nc2ccccc2)cc1[N+](=O)[O-],-8.72% (inactive)
